The structures appear in SMILES notation. Values joined by “and” are separate entries in the source; they are usually repeats but may differ in a detail not shown here. Equal entries are not always repeated. About 4,500 (1.3%) of roughly 340,000 compounds were called active. Where a call stands in place of a potency, no number is given. Roughly 5% stayed inconclusive and do not appear here. The sample holds actives, similar compounds and a random draw of the others, so the mix is not that of the screen. The call rests on the fitted dose curve; in most records, active means well fitted inhibition curve with a large enough effect; inconclusive means small, poorly fitted or top-dose-only effect, or another doubt; inactive means no such curve, though single readings can be large or run the other way.
Potency means the concentration at half of the fitted maximal effect.

The target in the assay is DNA polymerase beta (Homo sapiens) (UniProt P06746). In words: qHTS Assay for Inhibitors of DNA Polymerase Beta. Particulars: Pol beta primer extension/strand displacement, fluorescence kinetic; series mostly up to 114 µM. An outline of the steps: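 Reaction started by 50 nM substrate onto compound-treated Pol beta (10 nM, 15 min preincubation, room temperature); plates read at 0 min and 10 min. Normalized concentration-effect data fitted by four-parameter Hill equation.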
(In qHTS, concentration-response curves come from the screen itself.)
As for `O=C1CSC(=S)N1/N=C/c1ccc(O)c([N+](=O)[O-])c1`, the Potency was 17.8 µM (active).
In the case of `COc1cccc(NC(=O)N(Cc2cn(C)c3ccccc23)C2CCCCCC2)c1` it was “inactive”.
Turning to `Cc1ccc(-c2cnc(C3CC3)o2)cc1S(=O)(=O)Nc1cccc(C)c1C`, the Potency entry was “inactive”.
Then `CC(C)c1ccc(NC(=O)c2ccc3c(O)c(S(=O)(=O)c4ccccc4)c(=O)[nH]c3c2)cc1`, with “inactive”.
In the case of `COc1ccc(C(=O)CCC(=O)Nc2ccc(Cl)cc2)cc1` it was “inactive”; in that of `Cc1ccc(NC(=O)CCC(=O)c2ccc(Br)cc2)cc1`, 89.1 µM (active).
Then `COc1ccc2oc(C(=O)NCC(Cc3ccccc3)N(C)C)c(C)c2c1` (centres undefined), with “inactive”.
On to `Cc1nn(-c2ccc(N3CCCCC3)nn2)c(C)c1CCC(=O)NCc1ccccc1F`, for which the Potency result is “inactive”.
In the case of `c1ccc(-c2cc(-c3nnc4sc(-c5ccccn5)nn34)[nH]n2)cc1` it was 39.8 µM (active).
Then `Cc1ccc(Nc2c(-c3ccc(Cl)cc3)nc3sccn23)c(C)c1`, with “inactive”.
With `COc1ccc(Cl)cc1S(=O)(=O)N1CCN(CC(=O)C(C)(C)C)CC1`, the Potency entry was “inactive”.
Then `COc1ccc(-c2noc(CSc3nnc(-c4ccccc4)n3-c3ccc(F)cc3)n2)c(OC)c1`, with “inactive”; and `COc1ccc(NC(=O)C(=O)NCc2ccco2)cc1`, with “inactive”.
Regarding `c1ccc(-c2ccc(OCCN3CCOCC3)cc2)cc1`, the Potency result was “inactive”.
As to `CN(c1ccccc1)S(=O)(=O)c1ccc(Cl)c(C(=O)OCC(=O)NCc2ccco2)c1`, the Potency result was “inactive”.
For `Cc1nnc(SCC(=O)Nn2cnnc2)s1`, the Potency result was “inactive”.
In the case of `Cc1ccc(CNC(=O)CCc2c(C)nn(-c3ccc(N4CCCC4)nn3)c2C)cc1` it was “inactive”; in that of `CCn1c2ccccc2c2cc(CN3CCN(Cc4cccc(Cl)c4)CC3)ccc21`, “inactive”.
As to `CCOC(=O)C1CCN(c2csc3ccc(C)cc3c2=O)CC1`, the Potency entry was “inactive”.
Then `N#Cc1c(-c2ccc(F)cc2)nc(-c2ccccc2)[nH]c1=O`, with “inactive”; and `COc1cccc(OCc2cc(/C=N/NC(=O)c3nc(Cl)c(Cl)c(N)c3Cl)ccc2OC)c1`, with “inactive”.
In the case of `COc1ccc(/C=C/c2nc(C#N)c(NCc3ccc(F)cc3)o2)cc1OC` it was “inactive”; in that of `O=C(N/N=C/C=C/c1ccco1)c1cccs1`, 25.1 µM (active).
Then `Cc1c(NC(=O)C(C)(C)C)cccc1-c1nc2ccccc2s1`, with “inactive”; and `CCc1nc2c(cnn2-c2ccc(C)cc2)c(=O)n1-c1ccc(C)cc1`, with “inactive”.
As for `Cc1cc(NC(=O)CSc2nc3cc(Cl)ccc3c(=O)n2Cc2ccco2)no1`, the Potency result is “inactive”.
In the case of `Cc1cc(C)nc(N2CCN(c3ncnc4c3oc3ccccc34)CC2)n1` it was “inactive”.
Then `CCc1nc2ccccc2n(CCOCCOCCn2c(=O)c(CC)nc3ccccc32)c1=O`, with 35.5 µM (active); and `CC(C)C(c1nnnn1C1CCCCC1)N1CCN(C(=O)c2ccco2)CC1` (centres undefined), with “inactive”.
In the case of `CCCOc1ccc(-c2cccc(NS(=O)(=O)c3ccccc3)c2)nn1` it was “inactive”.
`O=C(COc1ccccc1)OCc1cc(=O)n2nc(-c3cccs3)sc2n1`: the Potency was 31.6 µM (active).
In the case of `CCSc1nnc(NC(=O)c2cc(=O)c3cc(C)c(C)cc3o2)s1` it was “inactive”; in that of `COc1ccc(OC)c2sc(N3CCN(C(=O)C4COc5ccccc5O4)CC3)nc12` (centres undefined), “inactive”; in that of `O=C(c1cnn(-c2ccc(F)cc2)c1-n1cccc1)N1CCN(c2ccc(F)cc2)CC1`, “inactive”.
Regarding `CN(Cc1ccccc1)c1ncnc2onc(-c3ccc(F)cc3)c12`, the Potency entry is “inactive”.
As to `COc1ccc(N2CCN(c3nc(-c4ccccc4F)nc4ccccc34)CC2)cc1`, the Potency entry is “inactive”.
In the case of `CCCCc1nn2c(=O)cc(COC(=O)c3cccc(NC(=O)COc4ccccc4)c3)nc2s1` it was “inactive”; in that of `O=C(Nc1ccc(S(=O)(=O)Nc2nccs2)cc1)c1cc(-c2ccncc2)nc2ccccc12`, 15.8 µM (active); in that of `Cc1cccc(NC(=O)NC2(C)CCS(=O)(=O)C2)c1` (centres undefined), “inactive”.
In the case of `CC(=O)Nc1ccc(NC(=O)COc2ccc(-c3ccccc3)cc2)cc1` it was “inactive”.
Then `CCc1nn(CC(=O)N2CCN(CC)CC2)c(=O)c2cccn12`, with “inactive”.
On to `O=C(CSc1nc2ccccc2nc1Cc1ccccc1)N1CCCCC1`, for which the Potency entry was “inactive”.
Then `CC(C)Nc1nnc(SCC(=O)c2c[nH]c3ccccc23)s1`, with “inactive”; and `O=C(COC(=O)c1ccco1)NCc1ccc(Cl)cc1`, with “inactive”; and `Cc1ccc(CN2CCc3nc(N4CCN(C)CC4)ncc3C2)cc1`, with “inactive”.
Then `O=C(CSc1nc(=O)[nH]c2c1CCCC2)Nc1cc(C(F)(F)F)ccc1Cl`, with “inactive”; and `CC(C)c1ccc2c(c1)c(SC(C)(C)C)c(CC(C)(C)C(=O)O)n2Cc1ccc(Cl)cc1`, with 50.1 µM (active) and 31.6 µM (active).
In the case of `COc1ccc(C2CC(c3ccccc3)=NN2C(=O)COC(=O)COc2ccccc2)cc1` (centres undefined) it was “inactive”.
Take `CCN1/C(=C/c2ccc3ccc(C)cc3[n+]2CC)Sc2ccccc21`: the Potency was 31.6 µM (active).
Then `Cc1ccc(SCC(=O)NC(=O)NCc2ccco2)c(C)c1`, with 25.1 µM (active); and `COc1ccc(C2(Nc3cccc(F)c3)C(=O)c3ccccc3C2=O)cc1`, with “inactive”; and `O=[N+]([O-])c1cc(-c2nc(-c3ccccc3)no2)ccc1NCc1ccco1`, with “inactive”.
Then `COc1ccc(-n2c(C)nc3c(cnn3-c3ccc(F)cc3)c2=O)cc1`, with “inactive”.
Then `COc1ccccc1Nc1c2c(nc3ccc(NC(=O)/C=C/c4cc(OC)c(OC)c(OC)c4)cc13)CCCC2`, with “inactive”; and `CS(=O)(=O)c1ccc2c(c1)SC1=NC(=O)/C(=C/c3ccco3)C(=N)N12`, with 31.6 µM (active); and `CN(C)CCNC(=O)c1[nH]nc2c1CCc1ccccc1-2`, with “inactive”.
On to `O=C(NCCc1ccc(Cl)cc1)c1ccc2c(c1)N(Cc1ccc(F)cc1)C(=O)CS2`, for which the Potency entry is “inactive”.
Then `CC(=O)OC1=C(C(C)=O)N(Cc2ccccc2)S(=O)(=O)c2ccccc21`, with “inactive”; and `Cc1ccccc1OCCSc1nc2ccc(NC(=O)c3ccco3)cc2s1`, with “inactive”.

The values above are taken from PubChem BioAssay AID485314 (National Center for Advancing Translational Sciences (NCATS), 2010).
